For one compound, inhibition results are on record in ChEMBL document CHEMBL1961873, “Compounds: GSK PKIS; Assays: Nanosyn kinase panel” (2012).

Test [1] deals with Sphingosine kinase 1 (Homo sapiens) (UniProt Q9NYA1). Particulars: at 1 µM.
For test [2], the target named is T1, Sphingosine kinase 2 (Homo sapiens) (UniProt Q9NRA0).
T1 sequence (whole entry): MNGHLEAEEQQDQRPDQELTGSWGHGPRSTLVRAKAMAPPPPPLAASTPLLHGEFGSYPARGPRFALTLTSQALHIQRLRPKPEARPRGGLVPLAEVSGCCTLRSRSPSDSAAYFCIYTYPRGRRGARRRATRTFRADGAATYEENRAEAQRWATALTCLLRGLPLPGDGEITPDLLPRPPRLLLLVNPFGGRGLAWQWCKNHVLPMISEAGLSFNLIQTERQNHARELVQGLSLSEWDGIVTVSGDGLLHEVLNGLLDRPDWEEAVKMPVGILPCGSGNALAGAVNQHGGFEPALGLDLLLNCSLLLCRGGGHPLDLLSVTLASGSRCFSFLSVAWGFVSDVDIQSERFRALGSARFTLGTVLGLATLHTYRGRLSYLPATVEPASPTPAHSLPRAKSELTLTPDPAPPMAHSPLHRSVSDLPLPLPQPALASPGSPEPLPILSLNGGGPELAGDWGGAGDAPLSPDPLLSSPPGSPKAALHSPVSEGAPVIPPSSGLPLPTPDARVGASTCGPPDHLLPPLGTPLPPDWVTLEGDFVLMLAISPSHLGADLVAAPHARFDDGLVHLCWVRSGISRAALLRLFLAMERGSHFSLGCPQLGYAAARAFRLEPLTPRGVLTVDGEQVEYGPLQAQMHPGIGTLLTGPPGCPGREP
To be noted: at 0.1 µM.

Test [3] concerns the target T1, Sphingosine kinase 2 (Homo sapiens). To be noted: at 1 µM.
For test [4], the target named is Casein kinase II subunit alpha (Homo sapiens) (UniProt P68400). To be noted: at 0.1 µM.
Test [5] has the same target. To be noted: at 1 µM.
In test [6] the target is T2, Inhibitor of nuclear factor kappa-B kinase subunit alpha (Homo sapiens) (UniProt O15111).
T2 sequence (whole entry): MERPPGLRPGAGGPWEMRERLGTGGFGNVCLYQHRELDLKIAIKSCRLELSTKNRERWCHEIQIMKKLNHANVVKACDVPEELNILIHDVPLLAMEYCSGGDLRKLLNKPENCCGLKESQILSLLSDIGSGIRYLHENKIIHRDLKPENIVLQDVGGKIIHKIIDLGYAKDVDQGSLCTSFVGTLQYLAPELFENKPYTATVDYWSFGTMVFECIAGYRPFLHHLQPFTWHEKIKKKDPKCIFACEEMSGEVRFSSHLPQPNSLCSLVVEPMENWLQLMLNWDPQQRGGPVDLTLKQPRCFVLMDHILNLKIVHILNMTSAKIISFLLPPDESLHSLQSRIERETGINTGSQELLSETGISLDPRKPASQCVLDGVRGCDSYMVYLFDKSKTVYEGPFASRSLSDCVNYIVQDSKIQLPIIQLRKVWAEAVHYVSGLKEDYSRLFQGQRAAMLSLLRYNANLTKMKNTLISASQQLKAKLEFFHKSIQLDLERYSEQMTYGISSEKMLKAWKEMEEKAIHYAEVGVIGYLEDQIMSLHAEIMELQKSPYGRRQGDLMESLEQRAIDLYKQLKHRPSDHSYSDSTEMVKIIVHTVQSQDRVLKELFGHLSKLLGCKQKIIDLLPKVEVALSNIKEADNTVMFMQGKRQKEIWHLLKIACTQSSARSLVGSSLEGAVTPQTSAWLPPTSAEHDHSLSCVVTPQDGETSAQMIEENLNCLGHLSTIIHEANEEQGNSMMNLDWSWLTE
To be noted: at 0.1 µM.

Test [7] addresses T2, Inhibitor of nuclear factor kappa-B kinase subunit alpha (Homo sapiens). Particulars: at 1 µM.
Test [8] deals with T3, Inhibitor of nuclear factor kappa-B kinase subunit beta (Homo sapiens) (UniProt O14920).
T3 sequence (whole entry): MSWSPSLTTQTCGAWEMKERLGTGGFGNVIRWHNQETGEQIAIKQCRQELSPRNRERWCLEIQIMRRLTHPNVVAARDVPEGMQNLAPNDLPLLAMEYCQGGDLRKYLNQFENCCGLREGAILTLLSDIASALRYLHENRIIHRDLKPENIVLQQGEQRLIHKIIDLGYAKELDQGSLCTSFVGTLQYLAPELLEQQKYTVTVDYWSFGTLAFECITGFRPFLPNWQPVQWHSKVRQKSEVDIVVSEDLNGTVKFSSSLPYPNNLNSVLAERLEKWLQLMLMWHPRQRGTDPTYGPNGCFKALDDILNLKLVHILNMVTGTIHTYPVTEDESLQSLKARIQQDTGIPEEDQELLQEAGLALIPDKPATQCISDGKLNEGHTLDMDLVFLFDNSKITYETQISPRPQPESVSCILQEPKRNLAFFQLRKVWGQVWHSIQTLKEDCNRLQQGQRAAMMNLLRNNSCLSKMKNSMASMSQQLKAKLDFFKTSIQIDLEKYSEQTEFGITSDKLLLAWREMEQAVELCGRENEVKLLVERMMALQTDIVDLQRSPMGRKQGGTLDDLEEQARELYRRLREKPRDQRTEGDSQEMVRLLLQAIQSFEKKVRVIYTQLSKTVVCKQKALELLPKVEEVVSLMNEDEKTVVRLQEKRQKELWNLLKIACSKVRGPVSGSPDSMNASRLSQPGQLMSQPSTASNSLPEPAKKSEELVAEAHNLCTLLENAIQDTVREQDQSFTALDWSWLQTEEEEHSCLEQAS
To be noted: at 0.1 µM.

Test [9] deals with T3, Inhibitor of nuclear factor kappa-B kinase subunit beta (Homo sapiens). Particulars: at 1 µM.
Test [10] has as its target T4, Inhibitor of nuclear factor kappa-B kinase subunit epsilon (Homo sapiens) (UniProt Q14164).
T4 sequence (whole entry): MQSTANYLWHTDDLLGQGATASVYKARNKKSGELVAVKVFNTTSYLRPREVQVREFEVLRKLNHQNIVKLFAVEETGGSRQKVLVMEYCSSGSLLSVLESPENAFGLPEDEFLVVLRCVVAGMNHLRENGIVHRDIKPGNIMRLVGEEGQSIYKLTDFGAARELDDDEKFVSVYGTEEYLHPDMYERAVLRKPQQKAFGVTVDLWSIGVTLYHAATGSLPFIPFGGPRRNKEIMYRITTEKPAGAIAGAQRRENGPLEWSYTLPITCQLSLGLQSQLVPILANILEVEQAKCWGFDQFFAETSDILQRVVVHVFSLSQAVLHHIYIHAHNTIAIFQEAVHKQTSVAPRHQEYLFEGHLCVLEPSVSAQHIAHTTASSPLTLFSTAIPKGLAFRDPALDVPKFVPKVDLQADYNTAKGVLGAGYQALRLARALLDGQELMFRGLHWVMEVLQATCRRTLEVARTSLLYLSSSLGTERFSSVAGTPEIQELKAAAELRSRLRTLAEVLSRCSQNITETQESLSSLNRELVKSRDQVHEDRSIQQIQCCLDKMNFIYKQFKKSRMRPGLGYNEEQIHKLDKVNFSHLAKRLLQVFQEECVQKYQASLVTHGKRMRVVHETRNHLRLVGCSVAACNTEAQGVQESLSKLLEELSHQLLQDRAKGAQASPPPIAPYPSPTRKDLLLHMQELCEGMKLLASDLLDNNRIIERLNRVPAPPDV
To be noted: at 0.1 µM.

Test [11] addresses T4, Inhibitor of nuclear factor kappa-B kinase subunit epsilon (Homo sapiens). Particulars: at 1 µM.
Test [12] has as its target T5, Serine/threonine-protein kinase Nek1 (Homo sapiens) (UniProt Q96PY6).
T5 sequence (whole entry): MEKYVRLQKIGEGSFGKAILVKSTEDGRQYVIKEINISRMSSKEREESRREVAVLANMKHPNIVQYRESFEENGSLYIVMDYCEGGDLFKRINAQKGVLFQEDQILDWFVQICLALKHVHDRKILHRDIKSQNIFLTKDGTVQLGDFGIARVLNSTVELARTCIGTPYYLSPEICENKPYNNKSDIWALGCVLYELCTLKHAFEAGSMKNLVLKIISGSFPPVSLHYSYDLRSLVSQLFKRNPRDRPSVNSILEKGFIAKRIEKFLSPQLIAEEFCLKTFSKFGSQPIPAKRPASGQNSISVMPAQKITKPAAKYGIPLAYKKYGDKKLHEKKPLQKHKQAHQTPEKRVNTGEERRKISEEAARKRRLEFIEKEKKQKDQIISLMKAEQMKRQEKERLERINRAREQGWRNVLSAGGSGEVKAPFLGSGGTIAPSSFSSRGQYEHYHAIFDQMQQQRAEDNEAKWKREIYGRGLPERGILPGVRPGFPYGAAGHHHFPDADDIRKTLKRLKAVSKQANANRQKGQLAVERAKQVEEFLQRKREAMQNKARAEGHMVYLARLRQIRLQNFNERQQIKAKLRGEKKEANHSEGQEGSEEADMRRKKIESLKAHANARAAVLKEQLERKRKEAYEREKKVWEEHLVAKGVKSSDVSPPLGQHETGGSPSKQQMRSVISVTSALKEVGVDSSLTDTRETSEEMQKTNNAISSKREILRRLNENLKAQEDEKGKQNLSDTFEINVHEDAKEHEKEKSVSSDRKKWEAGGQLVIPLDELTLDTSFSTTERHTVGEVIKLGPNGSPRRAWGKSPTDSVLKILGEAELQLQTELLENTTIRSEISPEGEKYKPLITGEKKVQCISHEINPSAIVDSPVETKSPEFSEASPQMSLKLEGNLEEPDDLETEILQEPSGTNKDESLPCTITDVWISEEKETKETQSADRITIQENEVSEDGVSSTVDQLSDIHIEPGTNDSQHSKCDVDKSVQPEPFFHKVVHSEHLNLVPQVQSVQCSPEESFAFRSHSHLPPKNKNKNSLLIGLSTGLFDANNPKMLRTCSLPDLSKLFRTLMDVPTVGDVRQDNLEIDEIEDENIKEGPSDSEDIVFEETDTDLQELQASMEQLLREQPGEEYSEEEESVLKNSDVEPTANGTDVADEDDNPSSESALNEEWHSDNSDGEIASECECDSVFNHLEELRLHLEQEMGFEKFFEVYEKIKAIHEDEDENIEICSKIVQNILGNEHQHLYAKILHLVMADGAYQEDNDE
To be noted: at 0.1 µM.

Test [13] has as its target T5, Serine/threonine-protein kinase Nek1 (Homo sapiens). To be noted: at 1 µM.
The target in test [14] is T6, Serine/threonine-protein kinase Nek2 (Homo sapiens) (UniProt P51955).
T6 sequence (whole entry): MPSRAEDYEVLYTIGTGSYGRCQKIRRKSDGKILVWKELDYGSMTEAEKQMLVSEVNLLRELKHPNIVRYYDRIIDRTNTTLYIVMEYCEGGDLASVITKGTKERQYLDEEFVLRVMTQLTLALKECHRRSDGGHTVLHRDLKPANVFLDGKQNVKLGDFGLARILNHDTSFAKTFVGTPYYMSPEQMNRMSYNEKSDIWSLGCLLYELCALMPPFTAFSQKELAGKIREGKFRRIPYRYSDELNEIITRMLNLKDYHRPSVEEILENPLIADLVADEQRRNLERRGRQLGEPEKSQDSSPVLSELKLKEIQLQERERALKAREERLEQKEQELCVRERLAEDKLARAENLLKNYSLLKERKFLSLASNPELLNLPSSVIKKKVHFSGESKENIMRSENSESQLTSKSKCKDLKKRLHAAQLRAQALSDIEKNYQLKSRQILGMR
Particulars: at 0.1 µM.

Test [15] deals with T6, Serine/threonine-protein kinase Nek2 (Homo sapiens). Particulars: at 1 µM.
Test [16] addresses Serine/threonine-protein kinase Nek6 (Homo sapiens) (UniProt Q9HC98). Particulars: at 0.1 µM.
For test [17] the target is unchanged. To be noted: at 1 µM.
Test [18] deals with Serine/threonine-protein kinase Nek7 (Homo sapiens) (UniProt Q8TDX7). Particulars: at 0.1 µM.
Test [19] has the same target. Particulars: at 1 µM.
Test [20] has as its target T7, Serine/threonine-protein kinase Nek9 (Homo sapiens) (UniProt Q8TD19).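 Note: reported value is the mean percent inhibition of NEK9.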
T7 sequence (whole entry): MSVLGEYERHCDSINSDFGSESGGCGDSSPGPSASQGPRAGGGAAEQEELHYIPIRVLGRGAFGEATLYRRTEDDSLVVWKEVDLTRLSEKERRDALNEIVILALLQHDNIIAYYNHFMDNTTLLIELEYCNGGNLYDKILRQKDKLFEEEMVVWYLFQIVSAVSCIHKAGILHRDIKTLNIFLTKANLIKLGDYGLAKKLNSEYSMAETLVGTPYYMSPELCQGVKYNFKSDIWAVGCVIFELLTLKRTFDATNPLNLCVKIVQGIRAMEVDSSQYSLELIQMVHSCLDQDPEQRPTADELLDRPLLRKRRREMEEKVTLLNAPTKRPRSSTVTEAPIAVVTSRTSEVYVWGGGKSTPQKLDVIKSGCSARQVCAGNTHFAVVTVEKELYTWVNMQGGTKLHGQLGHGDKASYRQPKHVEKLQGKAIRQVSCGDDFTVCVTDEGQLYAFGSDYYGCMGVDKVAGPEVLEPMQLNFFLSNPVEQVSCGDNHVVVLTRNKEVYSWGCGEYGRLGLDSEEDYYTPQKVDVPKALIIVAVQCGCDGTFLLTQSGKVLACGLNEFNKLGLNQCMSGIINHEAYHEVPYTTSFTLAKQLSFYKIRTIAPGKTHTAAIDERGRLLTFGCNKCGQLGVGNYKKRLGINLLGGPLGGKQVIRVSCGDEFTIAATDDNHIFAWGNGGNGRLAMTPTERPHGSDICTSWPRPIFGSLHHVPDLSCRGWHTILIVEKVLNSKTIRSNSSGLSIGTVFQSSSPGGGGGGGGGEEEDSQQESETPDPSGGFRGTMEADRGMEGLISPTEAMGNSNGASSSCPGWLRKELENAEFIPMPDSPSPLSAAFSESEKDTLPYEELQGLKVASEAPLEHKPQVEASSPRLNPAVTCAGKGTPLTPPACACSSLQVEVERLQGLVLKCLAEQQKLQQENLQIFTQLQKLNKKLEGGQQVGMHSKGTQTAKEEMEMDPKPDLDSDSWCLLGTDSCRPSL
To be noted: at 0.1 µM.

Chain of Serine/threonine-protein kinase Nek6 (Homo sapiens) (Q9HC98 whole entry): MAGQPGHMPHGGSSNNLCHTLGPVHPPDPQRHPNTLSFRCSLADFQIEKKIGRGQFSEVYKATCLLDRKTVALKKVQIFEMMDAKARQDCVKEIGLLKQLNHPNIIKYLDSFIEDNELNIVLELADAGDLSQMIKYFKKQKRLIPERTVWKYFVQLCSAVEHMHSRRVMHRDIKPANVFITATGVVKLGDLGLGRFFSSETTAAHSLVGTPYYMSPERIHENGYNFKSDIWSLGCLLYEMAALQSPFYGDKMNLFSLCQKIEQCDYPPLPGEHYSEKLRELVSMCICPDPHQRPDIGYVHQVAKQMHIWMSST
Chain of Casein kinase II subunit alpha (Homo sapiens) (P68400 whole entry, looked up): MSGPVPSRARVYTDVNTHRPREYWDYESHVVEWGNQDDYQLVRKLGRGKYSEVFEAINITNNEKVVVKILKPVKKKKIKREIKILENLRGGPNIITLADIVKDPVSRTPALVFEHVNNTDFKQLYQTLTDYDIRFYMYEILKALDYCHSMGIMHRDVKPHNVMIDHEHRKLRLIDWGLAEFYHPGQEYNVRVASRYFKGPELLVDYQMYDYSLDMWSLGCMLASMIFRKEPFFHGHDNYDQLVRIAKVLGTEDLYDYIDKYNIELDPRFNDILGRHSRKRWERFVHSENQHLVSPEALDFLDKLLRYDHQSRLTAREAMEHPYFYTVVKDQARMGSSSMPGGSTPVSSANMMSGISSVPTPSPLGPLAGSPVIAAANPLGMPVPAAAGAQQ
Chain of Serine/threonine-protein kinase Nek7 (Homo sapiens) (Q8TDX7 whole entry, looked up): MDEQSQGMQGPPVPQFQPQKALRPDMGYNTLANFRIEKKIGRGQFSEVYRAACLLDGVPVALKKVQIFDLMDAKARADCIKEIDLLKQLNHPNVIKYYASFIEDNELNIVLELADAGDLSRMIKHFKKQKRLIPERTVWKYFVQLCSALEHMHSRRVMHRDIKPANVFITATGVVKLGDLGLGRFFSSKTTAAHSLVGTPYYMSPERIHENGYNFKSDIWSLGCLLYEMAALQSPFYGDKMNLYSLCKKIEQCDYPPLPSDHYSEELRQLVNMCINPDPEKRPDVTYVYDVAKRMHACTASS
Chain of Sphingosine kinase 1 (Homo sapiens) (Q9NYA1 whole entry): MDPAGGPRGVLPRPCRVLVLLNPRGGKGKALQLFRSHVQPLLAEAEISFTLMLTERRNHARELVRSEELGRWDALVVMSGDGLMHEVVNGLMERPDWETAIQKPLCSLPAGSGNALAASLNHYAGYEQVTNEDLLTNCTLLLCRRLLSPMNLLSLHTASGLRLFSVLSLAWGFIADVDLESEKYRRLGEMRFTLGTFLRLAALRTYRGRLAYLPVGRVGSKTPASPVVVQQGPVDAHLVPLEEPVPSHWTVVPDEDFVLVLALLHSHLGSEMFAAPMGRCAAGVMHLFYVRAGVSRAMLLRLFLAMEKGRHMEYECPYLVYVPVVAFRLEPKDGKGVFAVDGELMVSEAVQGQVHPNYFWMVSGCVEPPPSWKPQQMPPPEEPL

With `CS(=O)(=O)CCNCc1ccc(-c2ccc3ncnc(Nc4ccc(OCc5ccccc5)c(C(F)(F)F)c4)c3c2)o1`, the inhibition in test [1] is 3.88%; in test [2] it was -1.22%; in [3] it was 0.8%; in test [4] it was 10.8%; in test [5], 4.64%; in test [6], 5.21%. The inhibition in test [7] was 0.84%; in test [8], 9.46%; in test [9] it was 10.4%; in test [10], 6.52%; in test [11] it was 5.28%; in test [12], 1.71%. The inhibition in [13] is 1.9%; in test [14] it was 4.27%; in [15] it was 5.33%; in test [16], 0.91%; in test [17], -0.61%; in test [18] it was 2.28%. For the same compound, the figures for the inhibition in [19] and in [20] were 4.17% and 7.54%, respectively.
